Screening results (PubChem)
Bim-Mcl-1: inhibitors of Bim peptide binding to Mcl-1, primary screen, biochemical, bead-based flow cytometry, multiplex | inhibition, % at 10 µM | Bim peptide-Mcl-1 binding | Induced myeloid leukemia cell differentiation protein Mcl-1 (Homo sapiens), Q07820 | AID 1009, 2008 | hit rate 0.1% among 190,000; in the data active means inhibition above about 40%
m-calpain inh: inhibitors of pig calpain II, primary screen, biochemical, fluorogenic peptide substrate, 1536-well; purified calpain II, 30 min; inhibition, % at 16 µM; hit rate 0.37% among 220,000; AID 1236, 2008;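 active means inhibition above about 50%, limit read from the data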
Mcl1-Noxa inh: Mcl-1/Noxa binding inhibitors, primary screen, biochemical, TR-FRET, 1536-well; Induced myeloid leukemia cell differentiation protein Mcl-1 (Homo sapiens), Q07820; AID 1022, 2008; inhibition, % at 21.7 µM; hit rate 1.5% among 220,000; TR-FRET Mcl-1/Noxa peptide binding, 2 h;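 active means compounds that cut the protein-peptide binding signal by more than 50% relative to plate controls in a single-dose test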;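 further: His-tagged Mcl-1 with rhodamine Noxa BH3 peptide and terbium anti-His antibody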
Mcl1-Bid inh: Mcl-1/Bid binding inhibitors, primary screen, biochemical, TR-FRET, 1536-well; Induced myeloid leukemia cell differentiation protein Mcl-1 (Homo sapiens), Q07820; TR-FRET Mcl-1/Bid-Dy647 peptide binding; inhibition, % at 21.7 µM; hit rate 0.97% among 220,000;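 active means compounds that cut the binding signal by more than half at the single screening dose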;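 further: His-tagged Mcl-1 with europium anti-His antibody binding Bid BH3 peptide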
14-3-3 Bad inh: inhibitors of 14-3-3 zeta/Bad binding, primary screen, biochemical, TR-FRET, bovine 14-3-3 zeta; hit rate 0.71% among 220,000; TR-FRET 14-3-3zeta/Dy647-pBad peptide displacement, 1 h; 14-3-3 protein zeta/delta (Bos taurus), P63103; AID 781, 2007; inhibition, % at 21.7 µM;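 active means inhibition above about 70%, limit read from the data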
Target sequence (P63103 whole entry, looked up): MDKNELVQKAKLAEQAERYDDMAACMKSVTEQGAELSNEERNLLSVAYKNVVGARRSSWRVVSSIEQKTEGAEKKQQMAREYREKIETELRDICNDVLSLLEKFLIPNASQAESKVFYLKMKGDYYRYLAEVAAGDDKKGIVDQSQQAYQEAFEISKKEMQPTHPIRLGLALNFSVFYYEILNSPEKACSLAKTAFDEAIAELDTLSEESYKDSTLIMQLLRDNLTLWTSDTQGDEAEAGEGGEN
NCF1 inh: p47phox/p22phox peptide binding inhibitors, primary screen, biochemical, uHTS, NADPH oxidase regulatory subunit | fluorescence polarization, 2 h | inhibition, % at 24.7 µM | hit rate 0.53% among 220,000;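 active means inhibition above about 30%, limit read from the data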
Target sequence (P14598 whole entry, looked up): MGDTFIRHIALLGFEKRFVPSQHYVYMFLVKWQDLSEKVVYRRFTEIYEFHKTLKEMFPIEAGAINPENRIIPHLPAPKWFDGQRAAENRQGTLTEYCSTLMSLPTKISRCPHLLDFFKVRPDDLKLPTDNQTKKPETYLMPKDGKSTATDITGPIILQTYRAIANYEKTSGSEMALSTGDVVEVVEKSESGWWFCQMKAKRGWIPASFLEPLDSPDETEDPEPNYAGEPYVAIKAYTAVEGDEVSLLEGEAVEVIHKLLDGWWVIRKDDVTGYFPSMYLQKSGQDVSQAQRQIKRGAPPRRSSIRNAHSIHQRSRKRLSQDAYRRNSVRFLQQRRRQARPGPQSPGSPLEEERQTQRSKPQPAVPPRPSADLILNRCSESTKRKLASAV
Of the large screens only hits and unclear results are named; the others gave an inactive call; [ ] = remark or other dose. Compounds with a hit are over-represented: about 3.4% of the library has one in this group of screens.

Cc1occc1-c1nnc(SCC(=O)N2CCCCC2)o1	none
CCc1nc(SCC(=O)Nc2ccc3c(c2)OCCO3)c2oc3ccccc3c2n1	NCF1 inh 39
C=CCN1C(=O)C(CC(=O)Nc2ccc(OC)cc2)SC1=Nc1ccc(S(N)(=O)=O)cc1 (stereo unspecified)	none
CC(NC(=O)CCCCCCN1C(=O)c2ccccc2C1=O)c1ccc2c(c1)CCCC2 (stereo unspecified)	none
COc1ccc(NC(=O)c2cc3cccc(OC)c3oc2=Nc2ccc(C(=O)O)cc2)cc1OC	Mcl1-Noxa inh 76.8
CCOC(=O)C1CCN(c2nc(N)c3c(N)nc(SCC(=O)O)cc3c2C#N)CC1	Mcl1-Noxa inh 77.2 (no result: Bim-Mcl-1)
N#Cc1cc([N+](=O)[O-])ccc1NC(=O)COC(=O)C12CC3CC(CC(C3)C1)C2	m-calpain inh 54
CC1CCCCN1CCCNC(=O)c1cc(Br)c(Br)[nH]1 (stereo unspecified)	none
O=C(COC(=O)/C=C/c1ccco1)Nc1ccccc1	none
COC(=O)CSc1nc(N)nc(C)c1Cl	none
Cc1c(Cl)c(C(=O)NNC(=S)Nc2ccc(F)cc2)nn1C	none
O=S(=O)(c1ccc(Cl)cc1)N1CCC(N2CCOCC2)CC1	14-3-3 Bad inh 80.4
CCOc1ccc(NC(=O)c2ccc(NC(=O)c3cn4c5c(c(N6CCN(C)CC6)c(F)cc5c3=O)OCC4C)cc2)cc1 (stereo unspecified)	NCF1 inh 81.7
CCOC(=O)C1CCCN(c2nc(C)nc3c2oc2ccccc23)C1 (stereo unspecified)	14-3-3 Bad inh 83
Cc1c(C(=O)N2CCN(c3ccccn3)CC2)sc2ncnc(N3CCOCC3)c12	none
O=C(N/N=C\C=C\c1ccco1)c1cc(-c2ccc3ccccc3c2)n[nH]1	Mcl1-Noxa inh 93.2
Cc1ccc(/C(O)=C2/C(=O)C(=O)OC2c2ccc(Cl)cc2)cc1 (stereo unspecified)	none
COc1cccc(CNC(=O)CSCc2cnn(-c3ccccc3)c2-n2cccc2)c1OC	Mcl1-Bid inh 72
CCOc1ccc(-c2ccc(/C=C3/C(=N)N4C=CSC4=NC3=O)o2)c([N+](=O)[O-])c1	Mcl1-Noxa inh 129.2, Mcl1-Bid inh 89.3, 14-3-3 Bad inh 83.8[fluorescence artefact?]
CN1CCN(c2ncnc3c2c(-c2ccccc2)cn3-c2ccc(F)cc2)CC1	none
CCOC(=O)c1c(C)nc(C)c(C(=O)OCC)c1-c1ccco1	none (no result: Bim-Mcl-1)
O=C(COC(=O)c1ccc(Cl)nc1)NCCC1=CCCCC1	none
NNC(=S)Nc1cc(S(=O)(=O)N2CCOCC2)ccc1N1CCOCC1	14-3-3 Bad inh 94
C=CC(C)n1c(Br)nc2c1c(=O)[nH]c(=O)n2C (stereo unspecified)	none
O=C1c2cccnc2C(Nc2cccc(F)c2)N1Cc1ccco1 (stereo unspecified)	none
Cc1ccc(C(=O)Nc2ccc(NC(=O)c3cccs3)cc2)cc1[N+](=O)[O-]	none
CC(C)(C)CC(=O)O/N=C(\N)c1ccccn1	Mcl1-Bid inh 85.4
Cn1c(N)c(C(=O)COC(=O)CC(NC(=O)c2ccccc2Cl)c2ccccc2)c(=O)n(C)c1=O (stereo unspecified)	none
Cc1cccc(NC(=O)Cn2c(=O)oc3ccccc32)c1	none
[O-][n+]1onc2c1CCC(=N/O)/C2=N\Nc1ccccc1	Mcl1-Noxa inh 78 (no result: Bim-Mcl-1)
CCn1c(C)nc2cc(C(=O)N/N=C/c3ccc(O)c(O)c3O)ccc21	Mcl1-Noxa inh 95
Cc1ccc(-c2nc(N)s[n+]2-c2ccccc2)cc1	NCF1 inh 93.0
CCC(=O)NC(=S)Nc1ccc(NC(=O)c2cc3ccccc3o2)c(OC)c1	Mcl1-Bid inh 63
COc1ccc(C2=NN(c3nc(-c4ccccc4)c(CC(=O)O)s3)C(c3ccco3)C2)cc1 (stereo unspecified)	Mcl1-Noxa inh 85.1
CC1CN(Cc2c(O)ccc3c(=O)c(-c4ccccc4)coc23)CC(C)O1 (stereo unspecified)	none
COC(=O)c1c(NC(=S)NN2CCN(C)CC2)sc2c1CCC(C)C2 (stereo unspecified)	none
C/C(=N/NC(=O)CN1CCN(S(=O)(=O)c2ccc(C)cc2)CC1)c1cccc(O)c1	none (no result: Bim-Mcl-1)
CC1CN(CCCCOc2ccc(F)cc2)CC(C)O1 (stereo unspecified)	none
Cc1cccc(NC(=O)CSc2nnc(-c3ccco3)c(-c3ccco3)n2)c1	Mcl1-Noxa inh 96.4
CSc1ccccc1NC(=O)CN(C1CCCCC1)S(C)(=O)=O	none
CCC(=O)Nc1ccc(Cl)c(NC(=S)NC(=O)c2cc3ccccc3o2)c1	m-calpain inh 51
Cc1ccc(/C=C(\C#N)C(=O)Nc2ccccn2)o1	none
COc1cc(/C=N\NC(=O)C2CC3C=CC2C3)ccc1O (stereo unspecified)	none
O=C(Nc1ccc2oc(-c3cccnc3)nc2c1)c1ccco1	none
N#Cc1c(Nc2ccccc2)sc(C(=O)c2ccccc2)c1N	none
Clc1ccc(CSc2ccc(-c3cccnc3)nn2)cc1	none
c1ccc(C(CN2CCOCC2)c2ccccc2)cc1	14-3-3 Bad inh 84.4
CCOC(=O)CC(NC(=O)c1cccc2c1C(=O)N(Cc1cccnc1)C2)c1ccc(OC(C)C)cc1 (stereo unspecified)	none
CCCCSc1cnn(-c2ccccc2)c(=O)c1SCCCC	NCF1 inh 65
O=S(=O)(/N=C(/c1ccc(F)cc1)N1CCCCC1)c1ccc(Cl)cc1	none
COc1ccc(NC(=O)NCCCN2CCN(c3cc(C)ccc3C)CC2)cc1	Mcl1-Noxa inh 55
O=C(NC(=S)N1CCN(c2ccccn2)CC1)c1ccco1	none
CCOC(=O)/C=C/C(=O)Nc1cccc([N+](=O)[O-])c1	Mcl1-Noxa inh 66.5
Cc1cccc(N2CCN(C(=O)Cn3sc4nc(C)cc(C)c4c3=O)CC2C)c1 (stereo unspecified)	Mcl1-Noxa inh 59
CC1(C)C2CCC1(CS(=O)(=O)N1CCC(C(=O)O)CC1)C(=O)C2 (stereo unspecified)	none (no result: Bim-Mcl-1)
CCCCNC(=O)Cn1c2c(c(-c3ccccc3Cl)cc1=O)CCC2	NCF1 inh 81.3
COc1ccc(-c2cc(C(F)(F)F)n3nc(C(=O)O)nc3n2)cc1	NCF1 inh 65
COc1ccc(-c2noc(-c3cccs3)n2)cc1OC	Mcl1-Bid inh 58 (no result: Bim-Mcl-1)
C#CCn1c(=NC(=O)c2sc3ccccc3c2Cl)sc2cc(S(N)(=O)=O)ccc21	14-3-3 Bad inh 77[fluorescence artefact?]
COc1ccccc1N1CCN(C(=O)c2ccc3nc(-c4ccco4)c(-c4ccco4)nc3c2)CC1	Mcl1-Noxa inh 63
CSc1nccc(Nc2ccccc2)c1C#N	none
